We go through eight compounds from PubChem BioAssay (NCI).

The panel holds about 83,000 compounds, 20% with a hit somewhere; the sample as a whole holds those more often.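 Values shown are percent growth following 48 h exposure of cells in 96-well plates to a single concentration of compound; below 10 was considered active.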 A number with no mark means an inactive call. Calls of active or inactive are those of the source.

Some test systems named below: DU-145 prostate; K-562 leukemia; MALME-3M melanoma; MDA-MB-231 breast; RXF 393 renal; SF-268 CNS; SF-295 CNS; SF-539 CNS; UACC-257 melanoma; HCT-15 colon; HT29 colon; SNB-75 CNS; SNB-19 CNS; U251 CNS; PC-3 prostate; SK-MEL-5 melanoma; UACC-62 melanoma; LOX IMVI melanoma; SK-MEL-28 melanoma.
Holding throughout (test): NCI-60 one-dose screen, 48 h (100 = growth as untreated, 0 = no growth, -100 = all killed)
Holding throughout (conditions): 10 µM unless noted

As to `O=C(NCCCNC(=O)OCc1ccc2c(Br)cc(Br)c(O)c2n1)OCc1ccc2c(Br)cc(Br)c(O)c2n1`, the growth in the assay on DU-145 prostate was -80.8% (active); in the assay with K-562 leukemia, 3.3% (active); in the assay on MALME-3M melanoma it was -87.8% (active); with MDA-MB-231 breast, -68.5% (active); in the assay on RXF 393 renal it was -93.3% (active); with SF-268 CNS, 10.3%. Moreover, the growth in the assay with SF-295 CNS is 20%; with SF-539 CNS, -96.8% (active); in the assay with UACC-257 melanoma it was -37.5% (active); with HCT-15 colon, -34.4% (active); in the assay on HT29 colon, -73% (active); with SNB-75 CNS it was -87.6% (active). Moreover, the growth was 44.6% with SNB-19 CNS; -70.4% (active) with U251 CNS; -25.5% (active) with PC-3 prostate; -77.7% (active) in the assay with SK-MEL-5 melanoma; -87.1% (active) with UACC-62 melanoma; -92% (active) with LOX IMVI melanoma. In addition, the growth in the assay on SK-MEL-28 melanoma is -75.9% (active).
Turning to `CCC(Br)(CC)C(=O)c1ccc(OCC(=O)O)c(Cl)c1Cl`, the growth is 114% in the assay with DU-145 prostate; 114% in the assay on K-562 leukemia; 107% with MALME-3M melanoma; 107% with MDA-MB-231 breast; 88.8% in the assay on RXF 393 renal; 100% in the assay with SF-268 CNS. For the same compound, the growth is 81.6% with SF-295 CNS; 96.9% in the assay on SF-539 CNS; 124% in the assay on UACC-257 melanoma; 103% in the assay on HCT-15 colon; 110% in the assay with HT29 colon; 92.7% with SNB-75 CNS. Moreover, the growth is 104% with SNB-19 CNS; 106% with U251 CNS; 108% in the assay with PC-3 prostate; 97.7% in the assay with SK-MEL-5 melanoma; 87.4% in the assay on UACC-62 melanoma; 96.9% with LOX IMVI melanoma. Also, the growth in the assay on SK-MEL-28 melanoma is 111%.
Turning to `O=C(CCCCCCSc1nc(-c2ccc(Cl)cc2)cc(-c2ccc(Cl)cc2)n1)NO`, the growth was 22.4% with DU-145 prostate; 24.4% in the assay with K-562 leukemia; 15% in the assay with MALME-3M melanoma; 61.1% in the assay with MDA-MB-231 breast; 2.65% (active) with RXF 393 renal; 30.4% in the assay on SF-268 CNS. Moreover, the growth in the assay on SF-295 CNS was 52.6%; in the assay on SF-539 CNS it was 28.4%; in the assay with UACC-257 melanoma, 31.5%; with HCT-15 colon, 23.6%; in the assay on HT29 colon, 20.4%; with SNB-75 CNS, 57.7%. Moreover, the growth was 37.3% in the assay with SNB-19 CNS; 16.6% in the assay with U251 CNS; 42.8% with PC-3 prostate; 5.66% (active) with SK-MEL-5 melanoma; 16.1% with UACC-62 melanoma; 2.18% (active) in the assay on LOX IMVI melanoma. Besides, the growth in the assay on SK-MEL-28 melanoma was 57.8%.
Turning to `C=C(C)[C@@H]1CC[C@]2(C(=O)NCCNCCNCCN)CC[C@]3(C)[C@H](CC[C@@H]4[C@@]5(C)CCC(=O)C(C)(C)[C@@H]5CC[C@]43C)[C@@H]12`, the growth was -56.7% [100 µM] (active) with DU-145 prostate; -17% [100 µM] (active) in the assay with K-562 leukemia; -72.8% [100 µM] (active) with MALME-3M melanoma; -92.4% [100 µM] (active) in the assay with MDA-MB-231 breast; -71.9% [100 µM] (active) in the assay on RXF 393 renal; -38.7% [100 µM] (active) in the assay with SF-268 CNS. Besides, the growth in the assay on SF-295 CNS is -54.5% [100 µM] (active); in the assay on SF-539 CNS, -92.7% [100 µM] (active); with UACC-257 melanoma, -10.7% [100 µM] (active); in the assay with HCT-15 colon, -36.6% [100 µM] (active); in the assay with HT29 colon, -77.4% [100 µM] (active); with SNB-75 CNS it was -41.5% [100 µM] (active). In addition, the growth is -78.5% [100 µM] (active) in the assay with SNB-19 CNS; -81.8% [100 µM] (active) with U251 CNS; -24.6% [100 µM] (active) in the assay with PC-3 prostate; -86.2% [100 µM] (active) in the assay on SK-MEL-5 melanoma; -68.2% [100 µM] (active) with LOX IMVI melanoma; -73.9% [100 µM] (active) with SK-MEL-28 melanoma.
As to `O=C(Nc1cccnc1)c1ccc2ccc3ccc(C(=O)Nc4cccnc4)nc3c2n1`, the growth in the assay with DU-145 prostate was 14.6%; with K-562 leukemia, 17.1%; in the assay on MALME-3M melanoma, 46.7%; with MDA-MB-231 breast, 25.2%; with RXF 393 renal, -50.4% (active); with SF-268 CNS, 15.9%. Also, the growth was 5.39% (active) in the assay with SF-295 CNS; -6.56% (active) in the assay with SF-539 CNS; 30.8% in the assay with UACC-257 melanoma; 19.9% in the assay with HCT-15 colon; 7.42% (active) in the assay with HT29 colon; 40.6% in the assay with SNB-75 CNS. Also, the growth was 13.2% with SNB-19 CNS; 12.2% in the assay on U251 CNS; 33.2% in the assay with PC-3 prostate; 26.3% in the assay with SK-MEL-5 melanoma; 29% with UACC-62 melanoma; 14% with LOX IMVI melanoma. Also, in the assay with SK-MEL-28 melanoma, the growth was 17.7%.
For `Cc1ccc(NC(=S)/N=c2/n(-c3ccccc3)nc3n2CCN3C2=NCCN2)cc1`, the growth in the assay on DU-145 prostate is 111%; in the assay with K-562 leukemia, 121%; in the assay on MALME-3M melanoma it was 113%; in the assay on MDA-MB-231 breast it was 92.9%; with RXF 393 renal, 101%; in the assay with SF-268 CNS, 109%. Further, the growth in the assay with SF-295 CNS is 99.3%; with SF-539 CNS, 102%; with UACC-257 melanoma it was 109%; with HCT-15 colon, 107%; with HT29 colon, 99.1%; in the assay on SNB-75 CNS, 80.6%. Further, the growth in the assay with SNB-19 CNS was 119%; in the assay on U251 CNS, 108%; in the assay with PC-3 prostate it was 85.6%; with SK-MEL-5 melanoma it was 101%; with UACC-62 melanoma it was 99.2%; in the assay on LOX IMVI melanoma, 108%. Moreover, in the assay on SK-MEL-28 melanoma, the growth is 108%.
Turning to `COc1cc2c(c(OC)c1OC)-c1ccc(NNC(N)=S)c(=O)cc1[C@@H](NC(C)=O)CC2`, the growth was -14.5% (active) in the assay with DU-145 prostate; 10.1% with K-562 leukemia; 88.4% in the assay on MALME-3M melanoma; 20% in the assay on MDA-MB-231 breast; -8.91% (active) with RXF 393 renal; 21.3% with SF-268 CNS. Besides, the growth is 10.6% with SF-295 CNS; -18.4% (active) in the assay on SF-539 CNS; 57.2% in the assay on UACC-257 melanoma; 38.8% in the assay with HCT-15 colon; -17.8% (active) in the assay with HT29 colon; 59.5% in the assay with SNB-75 CNS. In addition, the growth was 42.3% in the assay on SNB-19 CNS; 13.6% with U251 CNS; 13.8% in the assay with PC-3 prostate; -41.2% (active) with SK-MEL-5 melanoma; 32.2% in the assay on UACC-62 melanoma; 26.2% in the assay with LOX IMVI melanoma. In the assay on SK-MEL-28 melanoma, the growth was 62.8%.
As for `Cc1nc(Cl)c2c(n1)N(C)c1ccc(Cl)cc1C(C)C2` (stereo unspecified), the growth is 105% in the assay on DU-145 prostate; 77.3% with K-562 leukemia; 95.6% in the assay on MALME-3M melanoma; 77.1% with MDA-MB-231 breast; 101% in the assay with RXF 393 renal; 88.9% in the assay with SF-268 CNS. In addition, the growth in the assay on SF-295 CNS was 91.2%; with SF-539 CNS, 96.5%; in the assay with UACC-257 melanoma, 88%; in the assay on HCT-15 colon it was 90.5%; in the assay on HT29 colon, 83.8%; in the assay on SNB-75 CNS, 66.1%. For the same compound, the growth with SNB-19 CNS is 90.5%; with U251 CNS, 90.1%; in the assay on PC-3 prostate it was 73.5%; with SK-MEL-5 melanoma it was 82.5%; with UACC-62 melanoma, 65%; with LOX IMVI melanoma it was 92.3%. Further, the growth in the assay with SK-MEL-28 melanoma is 105%.
